This note sets out measurements from PubChem BioAssay AID1421 (Emory University Molecular Libraries Screening Center, 2008).

Structures are written as SMILES. Among all 1,300 compounds or so, about 140 (11%) were called active. These entries were drawn from the full list. Results with a measured potency or affinity are listed apart. Values without a mark were called inactive. No rule for the calls is given here.

Chain of Prostaglandin E2 receptor EP2 subtype (Homo sapiens) (P43116 whole entry, looked up): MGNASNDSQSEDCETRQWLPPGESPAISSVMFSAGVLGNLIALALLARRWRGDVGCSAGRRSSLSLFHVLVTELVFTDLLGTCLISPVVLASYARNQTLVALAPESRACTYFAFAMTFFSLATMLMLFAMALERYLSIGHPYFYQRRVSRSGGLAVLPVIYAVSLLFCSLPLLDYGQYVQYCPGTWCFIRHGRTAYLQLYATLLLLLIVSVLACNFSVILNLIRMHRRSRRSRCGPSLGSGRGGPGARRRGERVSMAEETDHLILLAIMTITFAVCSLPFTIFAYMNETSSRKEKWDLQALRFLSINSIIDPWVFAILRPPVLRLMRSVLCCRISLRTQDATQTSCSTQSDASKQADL

The test concerns the target Prostaglandin E2 receptor EP2 subtype (Homo sapiens) (UniProt P43116). Description: EP2 receptor modulators, dose response, cell-based, human EP2, PGE2 EC50 shift (AID 1421). The settings on record: EP2-expressing cells, PGE2 EC50 shift by compound; at 20 µM.
Consider `CCCSc1nc(N2CCOCC2)c2c(c1C#N)CCCC2`, for which the PGE2 EC50 with compound was 340 pM. To `Cc1ccc2cccc(NC(=O)c3ccc(Br)o3)c2n1` belongs 120 pM. To `Cc1cccc(-c2nc(=S)c3c(n2Cc2ccco2)CCCC3)c1` belongs 550 pM. To `CN(CC(=O)Nc1ccccc1Oc1ccccc1)Cc1ccccc1F` belongs 300 pM; to `COc1ccccc1CN(C)CC(=O)Nc1ccccc1-c1ccccc1`, 720 pM; to `CC(C)c1nc(SCc2c(F)cccc2Cl)c2c(=O)n(C)c(=O)n(C)c2n1`, 230 pM. With `CC1CN(c2nc3ccccc3cc2-c2ccccc2)CC(C)O1` (stereo not given), the PGE2 EC50 with compound was 310 pM. To `CCCc1cc(-c2n[nH]c(=S)n2Cc2ccccc2)cs1` belongs 760 pM.

On to `CCCCn1c(-c2csc(CCC)c2)n[nH]c1=S`, for which the PGE2 EC50 with compound was 430 pM.

`Cc1ccc(C(=O)N2N=C(c3ccccc3)CC2(O)C(F)(F)F)o1` (stereo not given): the PGE2 EC50 with compound is 310 pM. To `CCOc1cc(/C=N/NC(N)=O)ccc1OC(=O)c1ccc(C)cc1` belongs 420 pM. Consider `Cc1ccc2nc(-c3ccncc3)cc(-c3ccccc3)c2c1`, for which the PGE2 EC50 with compound is 170 pM.

As to `Nc1nc(Cc2ccccc2)nc(Cc2ccccc2)c1-c1ccccc1`, the PGE2 EC50 with compound was 430 pM. For the molecule `CC(C)c1ccc(OCC(=O)NC(=S)Nc2ccc3c4c(cccc24)CC3)cc1`, the PGE2 EC50 with compound is 18600 pM. For `Nn1cnc2c(c1=O)C1(CCCCC1)Cc1ccccc1-2`, the PGE2 EC50 with compound was 340 pM.

In the case of `O=c1c2c(n3nnnc3n1-c1ccccc1)-c1ccccc1CC21CCCC1`, the PGE2 EC50 with compound was 770 pM.

On to `CCCn1c(SCC(=O)Nc2sc(C)c(C)c2C(=O)OCC)nc2c1c(=O)n(C)c(=O)n2C`, for which the PGE2 EC50 with compound was 470 pM. For the molecule `CCCCN1C=C(C(=O)OC)C(c2ccccc2Cl)C(C(=O)OC)=C1`, the PGE2 EC50 with compound was 380 pM. `COc1ccc(C(=O)c2cnc3ccccc3c2-c2ccccc2)cc1`: the PGE2 EC50 with compound is 790 pM. To `CCCCOc1c(Br)cc(/C=N/O)cc1OCC` belongs 480 pM. To `O=C(CSc1nnc(-c2cc3ccccc3cc2O)n1Cc1ccco1)c1ccc(F)cc1` belongs 830 pM; to `COC(=O)c1c(NC(=O)CSc2nnc(-c3cccnc3)n2Cc2ccco2)sc(C)c1C`, 690 pM.

For `CC(=O)c1ccc(S(=O)(=O)NCCCC(=O)NCCc2ccccn2)cc1`, the PGE2 EC50 with compound was 920 pM. To `CC(C)Cc1nc2sc3c(=O)[nH]cnc3c2c2c1CCC2` belongs 650 pM; to `C#CCSc1nc(Cc2ccc(Cl)cc2)nc2ccccc12`, 250 pM. To `Cc1cc(C(=O)CSc2nc3ccccc3c(=O)n2C)c(C)n1Cc1ccc2c(c1)OCO2` belongs 290 pM; to `CC(C)CCn1c(N2CCN(c3cccc(Cl)c3)CC2)nc2c1c(=O)[nH]c(=O)n2C`, 570 pM; to `COc1ccc(Cn2c(-c3ccc(OC)cc3)nc3ccccc32)cc1`, 800 pM. To `Clc1ccc(Cn2c(/C=C/c3ccco3)nc3ccccc32)cc1` belongs 660 pM.

Take `N#CCSc1nc2sc3c(c2c(=O)n1C1CCCCC1)CCCC3`: the PGE2 EC50 with compound was 320 pM.
